Measured values taken from PubChem BioAssay (Tox21).
Records with an inconclusive call do not appear. The source made the active and inactive calls. Unless noted, the call rests on the fitted dose curve; in most records, active means well fitted curve in the direction sought with a large enough effect in the repeat runs; inconclusive means weak or mixed curves; inactive means no such curve, though single readings can be large; an effect the other way counts as inactive or inconclusive.

Columns and labels:
[1] = qHTS assay to identify small molecule agonists of the hypoxia (HIF-1) signaling pathway - cell viability counter screen (AID 1224844; calls by dose curve; further: nearly all actives have a fitted effect of over 50% in size)
Method in brief: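 Cytotoxicity measured by CellTiter-Glo ATP luminescence in the wells also read for beta-lactamase signal. Cells were HRE-bla ME-180 (2,000/well, 0.5% dialyzed FBS), exposed to compounds for 17 h at 37C.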

[2] = qHTS assay to identify small molecule agonists of H2AX (AID 1224845; active means well fitted activation curve with a large enough effect in the signal ratio in the repeat runs, not every such curve was filed as active; the % refers to the signal ratio)
Method in brief: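 Wild-type CHO-K1 cells plated overnight, then exposed 3 hr at 37C to compounds at 15 concentrations (0.76% DMSO). Lysed, then HTRF anti-pH2AX(S139)-cryptate/anti-H2AX-d2 detection after 24 hr at room temperature; emissions 665 and 620 nm.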

[3] = qHTS assay to identify small molecule agonists of the hypoxia (HIF-1) signaling pathway (AID 1224846; active means well fitted activation curve with a large enough effect in the signal ratio in the repeat runs, not every such curve was filed as active; the % refers to the signal ratio)
Method in brief: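 Compounds added to ME-180 cells carrying hypoxia-response-element beta-lactamase reporter (0.5% dialyzed FBS, 5 h preplating), 17 h at 37C; agonist activity detected by CCF4-AM B/G FRET read-out.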

[4] = qHTS assay to identify small molecule agonists of H2AX - cell viability counter screen (AID 1224847; calls by dose curve; further: top concentration of the series differs between compounds; nearly all actives have a fitted effect of over 30% in size)
Method in brief: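 Cytotoxicity counter screen in wild-type CHO-K1 cells: a 3 hr compound treatment at 37C across 15 concentrations, followed by CellTiter-Glo luminescence to gauge viable cells.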

[5] = qHTS assay to identify small molecule antagonists of the estrogen related receptor (ERR) signaling pathway from Tox21 library (AID 1224848); further: nearly all actives have a fitted effect of over 50% in size
Method in brief: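 Tox21 10K compounds in DMSO tested for ERR pathway antagonism in NTP's ERR cell line; 18 h, 37 C exposure; ONE-Glo luminescence.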

[6] = qHTS assay to identify small molecule agonists of the estrogen related receptor (ERR) signaling pathway from Tox21 library (AID 1224849; calls by dose curve; further: nearly all actives have a fitted effect of over 15% in size); conditions: ERR reporter cell line, ONE-Glo luciferase, 18 h; at 92.4 µM (top of the series) unless noted
Method in brief: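 Luminescent agonist read-out (One-Glo, 30-minute room-temperature incubation) following 18-hour compound treatment at 37 C of the ERR cell line, which had been plated 6 hours before dosing.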

[7] = qHTS RealTime-Glo MT Cell Viability Assay in HEK293 cells - 32 hour (AID 1224868); further: top concentration of the series differs between compounds; nearly all actives have a fitted effect of over 50% in size
Method in brief: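 Luminescence generated by NanoLuc from substrate produced by living HEK293 cells served as the viability signal. Each value reflects the reading at its stated time point during continuous 40 h compound exposure at 37 C.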

[8] = A CellTox Green Cytotoxicity Assay to monitor cytotoxicity in HEK293 cells - 0 hour (AID 1224869); further: nearly all actives have a fitted effect of over 50% in size
Method in brief: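 Fluorescence from a DNA-binding dye excluded by viable cells was measured repeatedly in the same HEK293 wells (600 cells/well) during continuous compound exposure at 37 C. Each assay gives one read point: 0, 8, 16, 24, 32 or 40 h.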

[9] = qHTS RealTime-Glo MT Cell Viability Assay in HepG2 cells - 40 hour (AID 1224870); further: nearly all actives have a fitted effect of over 50% in size
Method in brief: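 HepG2 cells mixed with RealTime-Glo MT reagents (NanoLuc plus cell-permeant prosubstrate) were seeded at 600 cells/well, incubated 5 h at 37 C/5% CO2, then pinned with compounds in DMSO; nonlytic luminescence tracked viability during 40 h treatment.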

[10] = qHTS RealTime-Glo MT Cell Viability Assay in HepG2 cells - 24 hour (AID 1224867); further: nearly all actives have a fitted effect of over 50% in size
Method in brief: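 Tox21 10K library screened in qHTS format on HepG2 cells carrying RealTime-Glo reagents. Compounds were added after a 5 h preincubation, and the luminescent signal from continuous culture was measured repeatedly during 40 h treatment.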
On the % scale 0 is the no-effect control and ±100 the full control effect.

CCCCN
inactive: outcome [1] | outcome [2] | outcome [3] | Potency [4] | Potency [5] | activity change, positive = activation [6] 3.11% [at 42.5 µM] | Potency [7] | outcome [8] | outcome [9]

BrCc1cccc(Oc2ccccc2)c1
inactive: outcome [1] | outcome [2] | outcome [3] | Potency [4] | Potency [5] | activity change, positive = activation [6] 0.526% | outcome [10] | Potency [7] | outcome [8] | outcome [9]

Cc1cccc(C)c1NC(=O)c1ccccc1C(=O)O
inactive: outcome [1] | outcome [2] | outcome [3] | Potency [4] | Potency [5] | activity change, positive = activation [6] 2.58% [at 42.5 µM] | outcome [10] | Potency [7] | outcome [8] | outcome [9]

CC(=O)NCc1c(I)c(NC(C)=O)c(I)c(C(=O)O)c1I
inactive: outcome [1] | outcome [2] | outcome [3] | Potency [4] | Potency [5] | activity change, positive = activation [6] 6.18% [at 42.5 µM] | outcome [10] | outcome [8] | outcome [9]

N#Cc1ccc(C(=O)O)cc1
inactive: outcome [1] | outcome [2] | outcome [3] | Potency [4] | Potency [5] | activity change, positive = activation [6] 1.83% | outcome [10] | Potency [7] | outcome [8] | outcome [9]

CC(=O)/C=C/C1C(C)=CCC(C)C1(C)C (stereo not drawn)
inactive: outcome [1] | outcome [2] | outcome [3] | Potency [4] | Potency [5] | activity change, positive = activation [6] -6.15% | Potency [7] | outcome [8] | outcome [9]

CC(COC(C)(C)C)OCCCO (stereo not drawn)
inactive: outcome [1] | outcome [2] | outcome [3] | Potency [4] | Potency [5] | activity change, positive = activation [6] 3.31% | outcome [10] | outcome [8] | outcome [9]

ClCCCl
inactive: outcome [1] | outcome [2] | outcome [3] | Potency [4] | Potency [5] | activity change, positive = activation [6] 12.2% | outcome [10] | Potency [7] | outcome [8] | outcome [9]

O=S(=O)(O)CCN1CCN(CCO)CC1
inactive: outcome [1] | outcome [2] | outcome [3] | Potency [4] | Potency [5] | activity change, positive = activation [6] 9.7% | outcome [10] | outcome [8] | outcome [9]

CC/C=C\CC1=C(C)CCC1=O
inactive: outcome [1] | outcome [2] | outcome [3] | Potency [4] | Potency [5] | activity change, positive = activation [6] -10.1% | outcome [10] | Potency [7] | outcome [8] | outcome [9]

Cc1ccccc1N=O
inactive: outcome [1] | outcome [2] | outcome [3] | Potency [4] | Potency [5] | activity change, positive = activation [6] 6.56% | outcome [10] | Potency [7] | outcome [8] | outcome [9]

O=C(CS(=O)Cc1ccco1)NC/C=C\COc1cc(CN2CCCCC2)ccn1 (stereo not drawn)
inactive: outcome [1] | outcome [2] | outcome [3] | Potency [4] | Potency [5] | activity change, positive = activation [6] 7.25% [at 42.5 µM] | outcome [10] | outcome [8] | outcome [9]

CC(=C(CCOC(=O)C(C)C)SSC(CCOC(=O)C(C)C)=C(C)N(C=O)Cc1cnc(C)nc1N)N(C=O)Cc1cnc(C)nc1N
inactive: outcome [1] | outcome [2] | outcome [3] | Potency [4] | Potency [5] | activity change, positive = activation [6] 0.537% [at 42.5 µM] | outcome [10] | outcome [8]

CC(C)(C)NC(N)=O
inactive: outcome [1] | outcome [2] | outcome [3] | Potency [4] | Potency [5] | activity change, positive = activation [6] 2.65% | Potency [7] | outcome [8]

COc1ccc(OC)c(Cl)c1
inactive: outcome [1] | outcome [2] | outcome [3] | Potency [4] | Potency [5] | activity change, positive = activation [6] -2.23% | Potency [7] | outcome [8] | outcome [9]

On1nnc2ccccc21
inactive: outcome [1] | outcome [2] | outcome [3] | Potency [4] | Potency [5] | activity change, positive = activation [6] 9.52% | outcome [10] | Potency [7] | outcome [8] | outcome [9]

O=S(O)(O)=S
inactive: activity change, negative = cytotoxicity [1] -1.07% [at 6.97 µM] | activation (H2AX phosphorylation) [2] 2.44% [at 14 µM] | activation [3] -1% [at 7.01 µM] | activity change, negative = cytotoxicity [4] 0.0189% [at 14 µM] | activity, negative = inhibition [5] 8.94% [at 8.39 µM] | activity change, positive = activation [6] 4.43% [at 8.39 µM] | activity change, negative = cytotoxicity [10] 4.23% [at 6.97 µM] | activity change, negative = cytotoxic [7] 0.732% [at 6.97 µM] | cytotoxicity [8] 0.0066% [at 6.97 µM] | activity change, negative = cytotoxic [9] 5.36% [at 6.97 µM]

Cc1ccc(S(=O)(=O)O)c(C)c1
inactive: outcome [1] | outcome [2] | outcome [3] | Potency [4] | Potency [5] | activity change, positive = activation [6] 16.9% | Potency [7] | outcome [8] | outcome [9]

Cc1nc2n(c(=O)c1CCN1CCC(c3noc4cc(F)ccc34)CC1)CCC[C@H]2O
inactive: activity change, negative = cytotoxicity [1] 1.15% [at 15.8 µM] | activation (H2AX phosphorylation) [2] -1.87% [at 31.6 µM] | activation [3] -0.458% [at 15.8 µM] | activity change, negative = cytotoxicity [4] -0.277% [at 31.6 µM] | activity, negative = inhibition [5] 3.9% [at 19 µM] | activity change, positive = activation [6] 2.19% [at 19 µM] | activity change, negative = cytotoxicity [10] 1.28% [at 15.8 µM] | cytotoxicity [8] 0.136% [at 15.8 µM] | activity change, negative = cytotoxic [9] 0.984% [at 15.8 µM]

C=C(C)C(=O)OCc1ccccc1
inactive: outcome [1] | outcome [2] | outcome [3] | Potency [4] | Potency [5] | activity change, positive = activation [6] 1.9% | outcome [10] | outcome [8] | outcome [9]

CCC(C=O)CC
inactive: outcome [1] | outcome [2] | outcome [3] | Potency [4] | Potency [5] | activity change, positive = activation [6] 2.68% | outcome [10] | Potency [7] | outcome [8] | outcome [9]

CCCCCCCCOS(=O)(=O)O
inactive: outcome [1] | outcome [2] | outcome [3] | Potency [4] | Potency [5] | activity change, positive = activation [6] 6.25% | Potency [7] | outcome [8] | outcome [9]

CC(C)=CCOC(=O)c1ccccc1
inactive: outcome [1] | outcome [2] | outcome [3] | Potency [4] | Potency [5] | activity change, positive = activation [6] 2.82% | outcome [10] | outcome [8]
